{
  "source": "the supplement of paper PMC6555819",
  "data": [
    {"tested_on": "RARg:RXRa (NR concentration 270 nM, RXRa partner concentration 90 nM)", "experiment": "PBM binding z-score (relative to random genomic background probes); higher = stronger binding; sequences stand for … in GC…GCGATTGACAGCGTAGAATGAAGG", "procedure,_shortened": "(§1)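 Probes were double-stranded and carried 34-nt variable regions with direct-repeat seeds, single-nucleotide variants, half-site ablations and random human genomic background sequences, printed on custom Agilent 4×180K protein-binding microarrays. Arrays were incubated 1 h with ligand-free nuclear receptor dimers in PBS pH 7.4, 2% milk, 0.02% Triton X-100, 1 mM DTT, 0.2 mg/mL BSA and 0.4 mg/ml salmon testes DNA. Antibodies against each partner (one per run) detected binding, and scanned fluorescence was regression-normalized. Binding z-scores use the random background probes as reference.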", "values": [
      {"sequence": "TCGAGTAGGCTAGGGGCATTCAGAATGGCGTCGA", "PBM binding z-score": -0.329},
      {"sequence": "TCATATAGGTAAATGCTAGGTAAAAGTCCGATCT", "PBM binding z-score": 0.567},
      {"sequence": "CGAACTAGGACATTGACAGGACAGTGAATAGTAA", "PBM binding z-score": 0.496},
      {"sequence": "TGGCCTAGGTCATTGGGCCAGTATAGTACGCATC", "PBM binding z-score": 3.81},
      {"sequence": "CGAACGAGGGCATGGGTTGATAGCAAATGCCGAT", "PBM binding z-score": 1.31},
      {"sequence": "TAGCTTAGGTCATGCGGGCCAGTATAGTGTCGGC", "PBM binding z-score": 3.97},
      {"sequence": "CCTATTAGTTAACCATAAGGGCAACCGAAGCTCG", "PBM binding z-score": 0.813},
      {"sequence": "CCGACTGGGGCAGGGTTACCATAACGCACAGCCA", "PBM binding z-score": 0.693},
      {"sequence": "GCTAGGAGGCCATTTGGGTCACTCAATGACGGGC", "PBM binding z-score": 1.5},
      {"sequence": "TCATATAGGTAAACGCTAGGTGAAAGTCCGATCT", "PBM binding z-score": 0.628},
      {"sequence": "TCTTGTAGATAAGCAGGTTAAGAAAGCTGGCCAA", "PBM binding z-score": -0.153},
      {"sequence": "CAAACTAGGTCACCTGAAGGTCAAAGTCCGCATG", "PBM binding z-score": 8.05},
      {"sequence": "CGAACTAGGTCATGGACAGGACAGTGAATAGTAA", "PBM binding z-score": 5.08},
      {"sequence": "CCTACCGGGCCATCAGGTCATTGATATCAACGTT", "PBM binding z-score": 2.12},
      {"sequence": "AGTCAAAGTTCATCTAAGTAACGTAAGATATGCT", "PBM binding z-score": 5.58},
      {"sequence": "TCTTGTAGATCAAGCAGGTTAATAAAGCCTGAGT", "PBM binding z-score": -0.313},
      {"sequence": "CAAACTAGGTCACGAAAGTTCAAAGTCGAATGAC", "PBM binding z-score": 6.73}
    ]},
    {"tested_on": "RARg homodimer (NR concentration 270 nM)", "experiment": "PBM binding z-score (relative to random genomic background probes); higher = stronger binding; sequences stand for … in GC…GCGATTGACAGCGTAGAATGAAGG", "procedure,_shortened": "as §1", "values": [
      {"sequence": "CGTCCTAGGTCAAAGGTCAGTGAAGAGATGACGG", "PBM binding z-score": 7.18},
      {"sequence": "TCTATTAGTCGAAGGGCAACCGACGAGTCCGTTT", "PBM binding z-score": 0.638},
      {"sequence": "TGAATGAGGTTAAAGATCGGGGAACGTGGCGTCG", "PBM binding z-score": 1.24},
      {"sequence": "CGTCAAAGTTGAAGGTAACGTAACAGAAAGCAGC", "PBM binding z-score": 1.11},
      {"sequence": "TCAAGCAGGCCAGAGGGTCACTCAAGAGGTACGG", "PBM binding z-score": 2.21},
      {"sequence": "GCTAGTTGGTCAGTAAAAGGTCACACCCCGGTCG", "PBM binding z-score": 4.3},
      {"sequence": "ATCGAAAGGTCGGCGAGGTGAGTATACACCGTTT", "PBM binding z-score": 3.91},
      {"sequence": "TCTAGCAGGCCCGAGGGTCACTCAAGAGGTACGG", "PBM binding z-score": 1.72},
      {"sequence": "ACTATTAGCTGAGACGAGGGCAACCGATAGGTTG", "PBM binding z-score": 0.667},
      {"sequence": "TAGCCTAGGTCGTGCGGGCCAGTATAGTGTCGGC", "PBM binding z-score": 0.719},
      {"sequence": "TCTTGTAGACCAATAGAGGTTAAGAAAGTGCGCT", "PBM binding z-score": 0.638},
      {"sequence": "TCCAGTAGGTTAGGGGCATTCAGAATGGCGTCGA", "PBM binding z-score": 0.313},
      {"sequence": "ATACCAAGGTGATCTTGAGGTCGTTGATACTAAC", "PBM binding z-score": 1.12},
      {"sequence": "ACTATTAGTTGAGACGTGGGCAACCGATAGGTTG", "PBM binding z-score": 0.239},
      {"sequence": "CCTACTGGGCCAAAAAGGTCATTGAGGCCGATAA", "PBM binding z-score": 4.17},
      {"sequence": "CGTCCAAGGTCATAGGAGGTCAGCGAAGACAGAT", "PBM binding z-score": 7.58},
      {"sequence": "GCATATAGGTAATGCAAGGTGAAAGTCCGATTGT", "PBM binding z-score": 0.479},
      {"sequence": "TCTAGCAGGCCAGAGGGTCATTCAAGAGGTACGG", "PBM binding z-score": 2.02},
      {"sequence": "AGAATGAGGTTACCAAAGATCAGCGAAACGCTTG", "PBM binding z-score": 1.45},
      {"sequence": "TCTATTAGTTGATTAGGGCAGCCGAAACAGCGGA", "PBM binding z-score": 0.628},
      {"sequence": "ACTATTAGTTGAGAAGAGGGCAACCGATAGGTTG", "PBM binding z-score": 0.968},
      {"sequence": "ACTAGCAGGCCAAGTTTGGGTCACTTAAACAAAG", "PBM binding z-score": 1.45},
      {"sequence": "TCGAGTAGGCTAGGGGCATTCAGAATGGCGTCGA", "PBM binding z-score": -0.498},
      {"sequence": "TCATATAGGTAAATGCTAGGTAAAAGTCCGATCT", "PBM binding z-score": 0.36},
      {"sequence": "CGAACTAGGACATTGACAGGACAGTGAATAGTAA", "PBM binding z-score": 0.642},
      {"sequence": "TGGCCTAGGTCATTGGGCCAGTATAGTACGCATC", "PBM binding z-score": 4.21},
      {"sequence": "CGAACGAGGGCATGGGTTGATAGCAAATGCCGAT", "PBM binding z-score": 1.55},
      {"sequence": "TAGCTTAGGTCATGCGGGCCAGTATAGTGTCGGC", "PBM binding z-score": 4.75},
      {"sequence": "CCTATTAGTTAACCATAAGGGCAACCGAAGCTCG", "PBM binding z-score": 1.14},
      {"sequence": "CCGACTGGGGCAGGGTTACCATAACGCACAGCCA", "PBM binding z-score": 0.718},
      {"sequence": "GCTAGGAGGCCATTTGGGTCACTCAATGACGGGC", "PBM binding z-score": 2.23},
      {"sequence": "TCATATAGGTAAACGCTAGGTGAAAGTCCGATCT", "PBM binding z-score": 0.523},
      {"sequence": "TCTTGTAGATAAGCAGGTTAAGAAAGCTGGCCAA", "PBM binding z-score": -0.231},
      {"sequence": "CAAACTAGGTCACCTGAAGGTCAAAGTCCGCATG", "PBM binding z-score": 7.61},
      {"sequence": "CGAACTAGGTCATGGACAGGACAGTGAATAGTAA", "PBM binding z-score": 4.95},
      {"sequence": "CCTACCGGGCCATCAGGTCATTGATATCAACGTT", "PBM binding z-score": 2.18},
      {"sequence": "AGTCAAAGTTCATCTAAGTAACGTAAGATATGCT", "PBM binding z-score": 6.53},
      {"sequence": "TCTTGTAGATCAAGCAGGTTAATAAAGCCTGAGT", "PBM binding z-score": -0.28},
      {"sequence": "CAAACTAGGTCACGAAAGTTCAAAGTCGAATGAC", "PBM binding z-score": 7.67}
    ]}
  ]
}
